SMILES strings stand for the structures. Among all 1,300 compounds or so, about 270 (21%) were called active. No rule for the calls is given here. Not all results are given here. Measured potencies and affinities stand elsewhere.

The nature of the test: cytotoxicity in parental SK-MEL-5 melanoma cells – cell-based, CellTiter-Glo, cherry-picked, set 3, orthogonal assay for MITF inhibitor project, dose response (AID 493240). The conditions noted are these: SK-MEL-5 viability, ATP luminescence (CellTiter-Glo), 24 h; series mostly up to 35 µM. For orientation: In ATP-based viability assays light output follows the ATP content of the culture.
With `Cc1cccc(NC(=O)CNC(=O)Cn2ncc(Cl)c(Cl)c2=O)c1C`, the outcome was inactive.
The same measure for `C/C(=N\Nc1nccnc1Cl)c1ccc(O)c(C)c1`: “inactive”.
`CCOC(=O)c1c(C)[nH]c(C)c1C(=O)COC(=O)c1ccc([N+](=O)[O-])s1`: the outcome was inactive.
To `O=C(c1ccc([N+](=O)[O-])s1)N1CCCc2ccccc21` belongs “inactive”; to `CCOC(=O)C(=Cc1ccc(-n2ccnc2)cc1)C(=O)OCC`, “inactive”; to `NC(=O)C1CCN(C2=C(NS(=O)(=O)c3ccc(Br)cc3)C(=O)c3ccccc3C2=O)CC1`, “inactive”.
Turning to `Cc1ccc(C(CNS(=O)(=O)c2ccc(Br)cc2)N2CCN(C)CC2)cc1` (centres undefined), the result was inactive.
The same measure for `Cc1cc(N2CCOCC2)ccc1/C=C\[N+](=O)[O-]`: “inactive”; for `COc1cc2c(c(OC)c1OC)-c1ccc(N(C)CC(OC)OC)c(=O)cc1[C@@H](NC(C)=O)CC2`: “inactive”; for `Nc1ccc2c(c1)OC1(CCCC1)O2`: “inactive”.
As for `COc1cc(OC)cc(C(=O)N[C@H](C(=O)Nc2nc3ccccc3[nH]2)C(C)C)c1`, the outcome was inactive.
The same measure for `CN(C)C1CCN(Cc2cc(COCc3ccccc3)c3cccnc3c2O)C1` (centres undefined): “inactive”.
For the compound `Oc1c(CN2CCCC2)cc(COCc2ccccc2)c2cccnc12`, the result was inactive.
The same measure for `COc1cccc(NC(=O)c2cc3c(=O)n4ccccc4nc3n(CC(C)C)c2=N)c1`: “inactive”; for `Cc1ccc(NC(=O)c2cc3cccc([N+](=O)[O-])c3[nH]2)cc1`: “inactive”.
The same measure for `CCN=c1scc(-c2ccco2)n1/N=C/c1ccc(O)cc1`: “inactive”; for `CC(C)CC(=O)/C=C/n1c(=S)oc2ccccc21`: “inactive”.
Regarding `CCC(=O)Nc1cc2nn(-c3ccc(C)cc3)nc2cc1C`, the result was inactive.
The same measure for `Cc1cc(N2CCOCC2)n2ncc(-c3ccccc3Cl)c2n1`: “inactive”.
The same measure for `O=C(CCl)N(Cc1cc(=O)[nH]c2ccccc12)c1ccccc1`: “inactive”; for `CCNc1nc(N)c(C(=O)c2ccc(Cl)s2)s1`: “inactive”; for `CN(C)c1ccc(CNc2ccccn2)cc1`: “inactive”.
To `CN(C)c1ccc(NC(=S)c2ccccn2)cc1` belongs “inactive”; to `O=C1c2ccccc2C(=O)c2c1ncn2-c1ccccc1`, “inactive”; to `Cc1c(/C=C/C(=O)c2ccc(Cl)s2)cnn1C`, “inactive”.
As to `CC1CN(N=Cc2ccc([N+](=O)[O-])o2)C(=N)O1` (centres undefined), the outcome was inactive.
To `C#Cc1cccc(NC(=O)CSc2nnc(-c3ccc(C(F)(F)F)cn3)o2)c1` belongs “inactive”; to `Cc1nc(NCCOc2ccccc2)sc1C(=O)Nc1ccccc1`, “inactive”.
`COc1ccc(NC(=O)c2cc(-c3ccccc3Cl)on2)cc1`: the outcome was inactive.
Consider `CCOC(=O)c1cnc2c(ccc3ccccc32)c1N`, for which the result was inactive.
Take `CCOC(=O)c1sc(-c2ccccc2)cc1N`: the result was inactive.
To `Cc1cc(/C(N)=N/OC(=O)Nc2ccc(Cl)cc2)no1` belongs “inactive”; to `COc1ccc(NCc2nc3ccccc3n2C)cc1`, “inactive”; to `CC(=O)c1cccc(Nc2nc(-c3cccnc3)cs2)c1`, “inactive”.
The same measure for `CC(C)N1C/C(=C/c2cccnc2)C(=O)/C(=C/c2cccnc2)C1`: “inactive”; for `CN1C/C(=C/c2cccnc2)C(=O)/C(=C/c2cccnc2)C1`: “inactive”; for `C=CCn1c(C)cc(C(=O)Cn2ncc(Cl)c(Cl)c2=O)c1C`: “inactive”.
With `O=C(NC1=NCCS1)C1COc2ccccc2O1` (centres undefined), the outcome was inactive.
The same measure for `COc1cc2ccccc2cc1C(=O)Nc1ccc(N2CCN(C)CC2)cc1`: “inactive”; for `Cc1c(C(=O)N(CCO)Cc2ccccc2)oc2c(F)cccc12`: “inactive”; for `COc1c(C)cccc1C(=O)Nc1ccc(N2CCN(S(C)(=O)=O)CC2)cc1`: “inactive”.
On to `CCC1CCCCN1CCCNC(=O)c1cn(CC)c2ccc(S(=O)(=O)N(C)C3CCCCC3)cc2c1=O` (centres undefined), for which the result was inactive.
Regarding `Cc1ccc(-c2nc(-c3ccncc3)no2)cc1C`, the result was inactive.
To `CCOc1ccc(NC(=O)c2ccc3snnc3c2)cc1` belongs “inactive”; to `Nc1ccccc1SC1CC(=O)N(c2ccc3c(c2)OCCO3)C1=O` (centres undefined), “inactive”.
The same measure for `O=C(O)c1ccc(C(=O)Nc2ccc(F)cc2)cc1`: “inactive”.
As to `O=C(Nc1ccc([N+](=O)[O-])cc1)c1ccccc1`, the outcome was inactive.
To `COc1ccc2c(C)nc(Nc3nc(-c4ccccc4)cc(=O)[nH]3)nc2c1` belongs “inactive”.
To `O=C(Cn1cc(/C=C\[N+](=O)[O-])c2ccccc21)Nc1ccccc1` belongs “inactive”.
For the compound `Oc1cc(NCc2cccnc2)ccc1-c1nc2ccccc2o1`, the result was inactive.
The same measure for `NCCN1C(=O)S/C(=C\c2ccc3c(c2)OCO3)C1=O`: “inactive”; for `O=C(COC(=O)C1=COCCO1)Nc1c(F)cccc1F`: “inactive”; for `N=c1n(CC(=O)c2ccc([N+](=O)[O-])cc2)c2ccccc2n1Cc1ccccc1`: “inactive”.
The same measure for `O=C(C[n+]1cccc2ccccc21)c1ccc([N+](=O)[O-])cc1`: “inactive”; for `N=c1n(CC(=O)c2ccc([N+](=O)[O-])cc2)c2ccccc2n1Cc1ccccc1Cl`: “inactive”.
The same measure for `Cc1ccccc1Cn1c(=N)n(CC(=O)c2ccc([N+](=O)[O-])cc2)c2ccccc21`: “inactive”; for `CC(NC(=O)C12CC3CC(CC(C3)C1)C2)C(=O)NN=Cc1ccc([N+](=O)[O-])o1` (centres undefined): “inactive”; for `Cc1ccc(-n2nnnc2Sc2nc([N+](=O)[O-])nn2C)c(C)c1`: “inactive”.
Take `O=C(O)c1cccc(COc2ccccc2Cl)c1`: the outcome was inactive.
To `COc1ccc(O)c(/C=N/NC(=O)c2ccc(CSc3nc(C)cc(C)n3)cc2)c1` belongs “inactive”; to `O=C(COc1ccc2c(c1)CCC2)N1CCc2ccccc21`, “inactive”; to `O=S(=O)(c1ccc(F)cc1)c1snnc1-c1ccccc1`, “inactive”.
To `COC(=O)c1ccc(Nc2cc(C)nc3ccc(C)cc23)cc1` belongs “inactive”; to `CCOc1ccc2nc(C)cc(Nc3cccc([N+](=O)[O-])c3)c2c1`, “inactive”.
As for `COc1ccc(NC(=O)CCC(=O)N/N=C/c2ccc([N+](=O)[O-])s2)cc1`, the outcome was inactive.
Consider `COc1ccc(NC(C)C(=O)N/N=C/c2ccc([N+](=O)[O-])s2)cc1` (centres undefined), for which the result was inactive.
The same measure for `O=[N+]([O-])c1c(NCCCO)cc(Sc2ccc(Cl)cc2)c2nonc12`: “inactive”; for `O=C(NCc1ccccc1)C(=O)Nc1cccc(C(=O)O)c1`: “inactive”; for `O=C(NC1CCCCC1)C(c1cccnc1)N(C(=O)CCl)c1ccc(F)cc1` (centres undefined): “inactive”.
With `CC(=O)NC1=C(N(C)C2CCS(=O)(=O)C2)C(=O)c2ccccc2C1=O` (centres undefined), the result was inactive.
The same measure for `O=C(NC1CCCCC1)C(c1cccnc1)N(C(=O)CCl)c1cccc(Cl)c1` (centres undefined): “inactive”; for `O=C(c1cc2ccccc2oc1=O)N(Cc1ccccc1)C1CCS(=O)(=O)C1` (centres undefined): “inactive”.
Take `CCC(=O)NC(c1ccccc1OC)c1ccc2cccnc2c1O` (centres undefined): the result was inactive.
To `Cc1ccc(C(=O)c2no[n+]([O-])c2C(=O)c2ccc(C)cc2)cc1` belongs “inactive”; to `Cc1ccc(NC(=O)C2CCN(S(=O)(=O)c3c(C)noc3/C=C/c3ccco3)CC2)nc1`, “inactive”.
Regarding `Cc1[nH]nc(Nc2ccc(Br)cc2)c1[N+](=O)[O-]`, the result was inactive.
As to `CC(C)(C)c1ccc(-c2noc(CCC(=O)NCC3CCCO3)n2)cc1` (centres undefined), the result was inactive.
To `Oc1ccccc1/C=N/Nc1cccc2cccnc12` belongs “inactive”.
`Cn1cccc1-c1cc(C(=O)N/N=C/c2cc(Br)ccc2O)[nH]n1`: the result was inactive.
To `O=C(CCCCC(=O)NN=Cc1ccccc1O)NN=Cc1ccccc1O` belongs “inactive”; to `O=C(N/N=C/c1cc(Br)ccc1O)c1ccncc1`, “inactive”.
To `COc1ccc(C(=O)NCCSc2ccccc2C)cc1` belongs “inactive”.
To `CCOc1ccc(NC(=O)c2ccccn2)cc1` belongs “inactive”; to `CC(C)N=C(NS(=O)(=O)c1ccccc1)C(Cl)(Cl)Cl`, “inactive”; to `O=C(Cn1cnc2ccccc2c1=O)Nc1ccc2c(c1)OCCO2`, “inactive”.
Take `Cc1nn(C)cc1/C=C/C(=O)c1cccs1`: the result was inactive.
In the case of `Cc1ccn2c(Nc3ccccc3)c(-c3ccccn3)nc2c1`, the outcome was inactive.
The same measure for `O=[N+]([O-])c1cc(C(F)(F)F)ccc1NCCc1ccccn1`: “inactive”.
To `COc1ccc(COC(=O)c2n[nH]c3ccccc23)cc1F` belongs “inactive”; to `Cc1cc(Br)ccc1OCc1nc(-c2cccnc2)no1`, “inactive”; to `O=C(NC1CCCCCC1)c1cc2ccccc2oc1=O`, “inactive”.
To `CCOC(=O)c1cc([N+](=O)[O-])c([N+](=O)[O-])cc1NC(C)=O` belongs “inactive”; to `N/C(=N\OC(=O)c1ccccc1)c1ccccn1`, “inactive”; to `N/C(CS(=O)(=O)c1ccccn1)=N\OC(=O)c1ccccc1Cl`, “inactive”.
Consider `O=C(Nc1ccc2c(c1)OCCO2)c1ccoc1`, for which the result was inactive.
To `COc1ccccc1NC(=O)c1cnc(SCC(=O)NCC2CCCO2)n(C)c1=O` (centres undefined) belongs “inactive”; to `COc1ccc(Cn2c(-c3ccc(C)cc3)c[n+]3ccccc23)cc1`, “inactive”.
To `COc1ccc2oc(=O)c(C(=O)Nc3ccccc3C)cc2c1` belongs “inactive”.
The same measure for `CCC[n+]1c(C)sc2c3c(ccc21)CCCC3`: “inactive”; for `O=C(Nc1ccccc1)C1Cc2ccccc2CN1C(=O)c1ccco1` (centres undefined): “inactive”.
In the case of `Cc1ccc(OCCNCc2ccccc2)c(C)c1`, the result was inactive.
To `Cc1cc(Cl)ccc1NC(=O)c1ccc2c(c1)OCO2` belongs “inactive”; to `CN(C)c1ccc(/C=C(\C#N)c2ccccn2)cc1`, “inactive”; to `O=C1NC2c3c(I)sc(I)c3C(=O)C2O1` (centres undefined), “inactive”.
As to `C/C(=N\Nc1cc(N2CCOCC2)ncn1)c1ccccc1`, the result was inactive.
To `O=C(Nc1ccccc1N1CCN(C(=O)c2ccccc2)CC1)c1ccc([N+](=O)[O-])o1` belongs “inactive”.
To `COc1ccccc1N1CCN(/N=C/c2cccc(Cl)c2)CC1` belongs “inactive”.
To `O=C(CS(=O)c1ccc(C(F)(F)F)cc1[N+](=O)[O-])Oc1ccccc1` (centres undefined) belongs “inactive”; to `O=C(/C=C\c1ccccc1)NCC(=O)N/N=C/c1ccc(O)cc1O`, “inactive”; to `CCOC(=O)/C=c1/s/c(=C/c2ccc3cc(OC)ccc3c2)c(=O)n1CC(=O)NCC1CCCO1` (centres undefined), “inactive”.
Take `CC(C)(C)C(=O)/C(=C/c1ccncc1)n1cncn1`: the outcome was inactive.
To `c1ccc(OCc2nn3c(-c4ccccn4)nnc3s2)cc1` belongs “inactive”; to `O=C(N/N=C/c1ccccc1Cl)c1n[nH]c2c1CCCC2`, “inactive”; to `N#Cc1cnn2cc(CCN3CCOCC3)c(-c3ccc(F)cc3)nc12`, “inactive”.
